Assay results from PubChem BioAssay (NCATS).
Results filed as inconclusive are left out. The source made the active and inactive calls. Unless noted, calls follow the shape of the dose curve; as a rule, active = well fitted curve in the direction sought with a large enough effect; inconclusive = small, poorly fitted or top-dose-only effect, or another doubt; inactive = no such curve, though single readings can be large; an effect the other way counts as inactive or inconclusive.

How the values were obtained:
[1] = target: ATP-dependent 6-phosphofructokinase (Trypanosoma brucei brucei) (UniProt O15648); assay: qHTS Assay to Find Inhibitors of T. brucei phosphofructokinase: hit validation (AID 492961);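 also: luminescence reports ADP formed as PFK phosphorylates fructose-6-phosphate with ATP; % is scaled to controls: 0 for no effect and ±100 for the full control effect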
Outline: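 Measures ADP output of PFK (1.25 nM) at 0.1 mM ATP, 0.5 mM F6P, pH 8.0 TEA buffer with 5 mM MgCl2. No-enzyme wells define full inhibition; uninhibited enzyme wells define zero.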

[2] = target: Ubiquitin carboxyl-terminal hydrolase 1 (Homo sapiens) (UniProt O94782); assay: Inhibitors of USP1/UAF1: Pilot qHTS (AID 504865);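 also: rhodamine fluorescence freed from ubiquitin-rhodamine substrate followed over time; top concentration of the series differs between compounds; % is scaled to controls: 0 for no effect and ±100 for the full control effect; nearly all actives have a fitted effect of over 35% in size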
Outline: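 In 50mM HEPES pH 7.8 containing 0.5mM EDTA, 1mM TCEP, 0.1 mg/ml BSA and 0.01% Tween-20, 1nM USP1/UAF1 is exposed to compound for 15 min, then Ub-Rho (150nM final) is added and fluorescence is read over time.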

[3] = target: Luciferin 4-monooxygenase (Photinus pyralis) (UniProt P08659); assay: Biochemical firefly luciferase enzyme assay for NPC (AID 624030);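 also: purified P. pyralis luciferase at 10 nM with luciferin and ATP substrate; 0% = DMSO and -100% = full luciferase inhibition by PTC124 control; nearly all actives have a fitted effect of over 70% in size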
Outline: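 Direct inhibition of firefly luciferase enzyme (10 nM final, 50 mM Tris Acetate) assessed by luminescence within 5 minutes. Percent activity scaled between DMSO and PTC124 positive control, with concentration-effect curves classified by fit quality and response.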

[4] = S16 Schwann cell viability assay (CellTiter-Glo assay) (AID 624031);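 also: native untransfected S16 rat Schwann cells; plate controls were DMSO-treated cells for no effect and cell-free wells for full effect; nearly all actives have a fitted effect of over 70% in size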
Outline: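 Counter-screen for cytotoxicity: parental S16 rat Schwann cells lacking the PMP22 reporters, treated 24 h with compound, viability from cellular ATP by CellTiter-Glo luminescence, normalized to DMSO (0%) and no-cell wells.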

[5] = S16 Schwann cell PMP22 intronic element firefly luciferase assay (AID 624032);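 also: plate controls were DMSO for no effect and PTC124 positive control mean for full effect; nearly all actives have a fitted effect of over 30% in size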
Outline: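 Luciferase reporter of PMP22 intronic-element expression in stably transfected S16 rat Schwann cells, read by ONE-Glo luminescence after 24 h compound exposure at 37 C. Activity scaled between DMSO (0%) and positive-control PTC124; concentration-effect curves quality-classified.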

[6] = S16 Schwann cell PMP22 intronic element beta-lactamase assay (AID 624044; calls by dose curve;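 also: 0% = DMSO and -100% = potassium clavulanate positive control; nearly all actives have a fitted effect of over 15% in size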); settings: S16 rat Schwann cells, PMP22 element beta-lactamase FRET, 24 h; ratio activity, negative = inhibition: at 38.3 µM (top of the series)
Outline: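 Beta-lactamase reporter under a PMP22 intronic regulatory element in stable S16 rat Schwann cells; 24 h compound exposure. 460 nm blue signal normalized between DMSO (0%) and potassium clavulanate, with 535 nm FRET tracking viability; curves classed by r2 and response.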

[7] = qHTS profiling for inhibitors of Plasmodium falciparum proliferation (AID 504749);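 also: 0% = DMSO vehicle and full inhibition = artemisinin control; nearly all actives have a fitted effect of over 60% in size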; settings: P. falciparum in erythrocytes, SYBR Green DNA, 72 h, at 28.7 µM (top of the series)
Outline: (§1)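 In a 72 h erythrocytic culture (37 C, humidified, 5% CO2) at 2.5% hematocrit and 0.3% starting parasitemia, compounds were tested; SYBR Green I in detergent lysis buffer stained parasite DNA overnight.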

3D7 = assay: as above; settings: P. falciparum in erythrocytes, SYBR Green DNA, 72 h; series mostly up to 28.7 µM
Outline: as §1

7G8 = assay: as above; settings: P. falciparum in erythrocytes, SYBR Green DNA, 72 h; series mostly up to 28.7 µM
Outline: as §1

AA1029 = assay: as above; settings: P. falciparum in erythrocytes, SYBR Green DNA, 72 h; series mostly up to 28.7 µM
Outline: as §1

AS120 = assay: as above; settings: P. falciparum in erythrocytes, SYBR Green DNA, 72 h; series mostly up to 28.7 µM
Outline: as §1

ATS189 = assay: as above; settings: P. falciparum in erythrocytes, SYBR Green DNA, 72 h; series mostly up to 28.7 µM
Outline: as §1

ATS95 = assay: as above; settings: P. falciparum in erythrocytes, SYBR Green DNA, 72 h; series mostly up to 28.7 µM
Outline: as §1

C2A = assay: as above; settings: P. falciparum in erythrocytes, SYBR Green DNA, 72 h; series mostly up to 28.7 µM
Outline: as §1

CP185 = assay: as above; settings: P. falciparum in erythrocytes, SYBR Green DNA, 72 h; series mostly up to 28.7 µM
Outline: as §1

CP191 = assay: as above; settings: P. falciparum in erythrocytes, SYBR Green DNA, 72 h; series mostly up to 28.7 µM
Outline: as §1

CP192 = assay: as above; settings: P. falciparum in erythrocytes, SYBR Green DNA, 72 h; series mostly up to 28.7 µM
Outline: as §1

CP194 = assay: as above; settings: P. falciparum in erythrocytes, SYBR Green DNA, 72 h; series mostly up to 28.7 µM
Outline: as §1

CP201 = assay: as above; settings: P. falciparum in erythrocytes, SYBR Green DNA, 72 h; series mostly up to 28.7 µM
Outline: as §1

CP203 = assay: as above; settings: P. falciparum in erythrocytes, SYBR Green DNA, 72 h; series mostly up to 28.7 µM
Outline: as §1

CP211 = assay: as above; settings: P. falciparum in erythrocytes, SYBR Green DNA, 72 h; series mostly up to 28.7 µM
Outline: as §1

CP215 = assay: as above; settings: P. falciparum in erythrocytes, SYBR Green DNA, 72 h; series mostly up to 28.7 µM
Outline: as §1

CP217 = assay: as above; settings: P. falciparum in erythrocytes, SYBR Green DNA, 72 h; series mostly up to 28.7 µM
Outline: as §1

CP237 = assay: as above; settings: P. falciparum in erythrocytes, SYBR Green DNA, 72 h; series mostly up to 28.7 µM
Outline: as §1

CP238 = assay: as above; settings: P. falciparum in erythrocytes, SYBR Green DNA, 72 h; series mostly up to 28.7 µM
Outline: as §1

CP247 = assay: as above; settings: P. falciparum in erythrocytes, SYBR Green DNA, 72 h; series mostly up to 28.7 µM
Outline: as §1

CP250 = assay: as above; settings: P. falciparum in erythrocytes, SYBR Green DNA, 72 h; series mostly up to 28.7 µM
Outline: as §1

CP252 = assay: as above; settings: P. falciparum in erythrocytes, SYBR Green DNA, 72 h; series mostly up to 28.7 µM
Outline: as §1

CP256 = assay: as above; settings: P. falciparum in erythrocytes, SYBR Green DNA, 72 h; series mostly up to 28.7 µM
Outline: as §1

CP260 = assay: as above; settings: P. falciparum in erythrocytes, SYBR Green DNA, 72 h; series mostly up to 28.7 µM
Outline: as §1

CP262 = assay: as above; settings: P. falciparum in erythrocytes, SYBR Green DNA, 72 h; series mostly up to 28.7 µM
Outline: as §1

CP265 = assay: as above; settings: P. falciparum in erythrocytes, SYBR Green DNA, 72 h; series mostly up to 28.7 µM
Outline: as §1

CP266 = assay: as above; settings: P. falciparum in erythrocytes, SYBR Green DNA, 72 h; series mostly up to 28.7 µM
Outline: as §1

CP268 = assay: as above; settings: P. falciparum in erythrocytes, SYBR Green DNA, 72 h; series mostly up to 28.7 µM
Outline: as §1

CP269 = assay: as above; settings: P. falciparum in erythrocytes, SYBR Green DNA, 72 h; series mostly up to 28.7 µM
Outline: as §1

CP286 = assay: as above; settings: P. falciparum in erythrocytes, SYBR Green DNA, 72 h; series mostly up to 28.7 µM
Outline: as §1

CP291 = assay: as above; settings: P. falciparum in erythrocytes, SYBR Green DNA, 72 h; series mostly up to 28.7 µM
Outline: as §1

CP297 = assay: as above; settings: P. falciparum in erythrocytes, SYBR Green DNA, 72 h; series mostly up to 28.7 µM
Outline: as §1

CP305 = assay: as above; settings: P. falciparum in erythrocytes, SYBR Green DNA, 72 h; series mostly up to 28.7 µM
Outline: as §1

CP315 = assay: as above; settings: P. falciparum in erythrocytes, SYBR Green DNA, 72 h; series mostly up to 28.7 µM
Outline: as §1

CP325 = assay: as above; settings: P. falciparum in erythrocytes, SYBR Green DNA, 72 h; series mostly up to 28.7 µM
Outline: as §1

CP329 = assay: as above; settings: P. falciparum in erythrocytes, SYBR Green DNA, 72 h; series mostly up to 28.7 µM
Outline: as §1

CP335 = assay: as above; settings: P. falciparum in erythrocytes, SYBR Green DNA, 72 h; series mostly up to 28.7 µM
Outline: as §1

DFO2036 = assay: as above; settings: P. falciparum in erythrocytes, SYBR Green DNA, 72 h; series mostly up to 28.7 µM
Outline: as §1

DIV14 = assay: as above; settings: P. falciparum in erythrocytes, SYBR Green DNA, 72 h; series mostly up to 28.7 µM
Outline: as §1

DIV17 = assay: as above; settings: P. falciparum in erythrocytes, SYBR Green DNA, 72 h; series mostly up to 28.7 µM
Outline: as §1

DIV30 = assay: as above; settings: P. falciparum in erythrocytes, SYBR Green DNA, 72 h; series mostly up to 28.7 µM
Outline: as §1

Dd2 = assay: as above; settings: P. falciparum in erythrocytes, SYBR Green DNA, 72 h; series mostly up to 28.7 µM
Outline: as §1

ECU = assay: as above; settings: P. falciparum in erythrocytes, SYBR Green DNA, 72 h; series mostly up to 28.7 µM
Outline: as §1

FAB9 = assay: as above; settings: P. falciparum in erythrocytes, SYBR Green DNA, 72 h; series mostly up to 28.7 µM
Outline: as §1

GB4 = assay: as above; settings: P. falciparum in erythrocytes, SYBR Green DNA, 72 h; series mostly up to 28.7 µM
Outline: as §1

HB3 = assay: as above; settings: P. falciparum in erythrocytes, SYBR Green DNA, 72 h; series mostly up to 28.7 µM
Outline: as §1

ICS = assay: as above; settings: P. falciparum in erythrocytes, SYBR Green DNA, 72 h; series mostly up to 28.7 µM
Outline: as §1

JCK = assay: as above; settings: P. falciparum in erythrocytes, SYBR Green DNA, 72 h; series mostly up to 28.7 µM
Outline: as §1

N140 = assay: as above; settings: P. falciparum in erythrocytes, SYBR Green DNA, 72 h; series mostly up to 28.7 µM
Outline: as §1

P93_24 = assay: as above; settings: P. falciparum in erythrocytes, SYBR Green DNA, 72 h; series mostly up to 28.7 µM
Outline: as §1

P94_40 = assay: as above; settings: P. falciparum in erythrocytes, SYBR Green DNA, 72 h; series mostly up to 28.7 µM
Outline: as §1

PAD = assay: as above; settings: P. falciparum in erythrocytes, SYBR Green DNA, 72 h; series mostly up to 28.7 µM
Outline: as §1

PC15 = assay: as above; settings: P. falciparum in erythrocytes, SYBR Green DNA, 72 h; series mostly up to 28.7 µM
Outline: as §1

PC26 = assay: as above; settings: P. falciparum in erythrocytes, SYBR Green DNA, 72 h; series mostly up to 28.7 µM
Outline: as §1

PC49 = assay: as above; settings: P. falciparum in erythrocytes, SYBR Green DNA, 72 h; series mostly up to 28.7 µM
Outline: as §1

SC27B = assay: as above; settings: P. falciparum in erythrocytes, SYBR Green DNA, 72 h; series mostly up to 28.7 µM
Outline: as §1

TAB109 = assay: as above; settings: P. falciparum in erythrocytes, SYBR Green DNA, 72 h; series mostly up to 28.7 µM
Outline: as §1

TAB113 = assay: as above; settings: P. falciparum in erythrocytes, SYBR Green DNA, 72 h; series mostly up to 28.7 µM
Outline: as §1

TAB165 = assay: as above; settings: P. falciparum in erythrocytes, SYBR Green DNA, 72 h; series mostly up to 28.7 µM
Outline: as §1

W2 = assay: as above; settings: P. falciparum in erythrocytes, SYBR Green DNA, 72 h; series mostly up to 28.7 µM
Outline: as §1

Chain of ATP-dependent 6-phosphofructokinase (Trypanosoma brucei brucei) (O15648 whole entry, looked up): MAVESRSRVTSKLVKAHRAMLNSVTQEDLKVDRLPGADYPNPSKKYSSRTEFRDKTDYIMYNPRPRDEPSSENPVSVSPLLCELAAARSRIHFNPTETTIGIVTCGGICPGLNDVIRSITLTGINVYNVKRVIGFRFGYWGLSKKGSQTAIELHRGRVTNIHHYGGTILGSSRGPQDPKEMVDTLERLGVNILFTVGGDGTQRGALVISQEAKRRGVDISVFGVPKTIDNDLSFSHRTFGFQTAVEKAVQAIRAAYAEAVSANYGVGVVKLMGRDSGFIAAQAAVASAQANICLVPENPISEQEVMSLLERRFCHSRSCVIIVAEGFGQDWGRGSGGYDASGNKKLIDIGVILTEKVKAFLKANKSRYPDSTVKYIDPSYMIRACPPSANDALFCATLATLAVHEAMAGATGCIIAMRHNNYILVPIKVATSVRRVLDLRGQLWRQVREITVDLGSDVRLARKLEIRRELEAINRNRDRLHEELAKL
Chain of Luciferin 4-monooxygenase (Photinus pyralis) (P08659 whole entry, looked up): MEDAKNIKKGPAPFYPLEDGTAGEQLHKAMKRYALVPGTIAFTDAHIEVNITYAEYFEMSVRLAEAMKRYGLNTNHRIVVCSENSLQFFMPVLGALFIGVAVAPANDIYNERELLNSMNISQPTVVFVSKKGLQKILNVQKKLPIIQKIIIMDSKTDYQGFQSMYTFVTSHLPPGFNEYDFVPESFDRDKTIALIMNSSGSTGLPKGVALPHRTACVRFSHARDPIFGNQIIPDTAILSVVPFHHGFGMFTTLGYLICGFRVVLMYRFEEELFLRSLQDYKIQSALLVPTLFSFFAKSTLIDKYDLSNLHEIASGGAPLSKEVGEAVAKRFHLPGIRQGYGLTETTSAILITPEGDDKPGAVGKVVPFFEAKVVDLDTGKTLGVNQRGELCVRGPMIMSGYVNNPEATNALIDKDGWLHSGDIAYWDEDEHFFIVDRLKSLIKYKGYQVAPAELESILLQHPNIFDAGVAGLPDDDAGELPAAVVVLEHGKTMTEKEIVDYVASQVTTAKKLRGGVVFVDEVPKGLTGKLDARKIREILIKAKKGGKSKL
Chain of Ubiquitin carboxyl-terminal hydrolase 1 (Homo sapiens) (O94782 whole entry, looked up): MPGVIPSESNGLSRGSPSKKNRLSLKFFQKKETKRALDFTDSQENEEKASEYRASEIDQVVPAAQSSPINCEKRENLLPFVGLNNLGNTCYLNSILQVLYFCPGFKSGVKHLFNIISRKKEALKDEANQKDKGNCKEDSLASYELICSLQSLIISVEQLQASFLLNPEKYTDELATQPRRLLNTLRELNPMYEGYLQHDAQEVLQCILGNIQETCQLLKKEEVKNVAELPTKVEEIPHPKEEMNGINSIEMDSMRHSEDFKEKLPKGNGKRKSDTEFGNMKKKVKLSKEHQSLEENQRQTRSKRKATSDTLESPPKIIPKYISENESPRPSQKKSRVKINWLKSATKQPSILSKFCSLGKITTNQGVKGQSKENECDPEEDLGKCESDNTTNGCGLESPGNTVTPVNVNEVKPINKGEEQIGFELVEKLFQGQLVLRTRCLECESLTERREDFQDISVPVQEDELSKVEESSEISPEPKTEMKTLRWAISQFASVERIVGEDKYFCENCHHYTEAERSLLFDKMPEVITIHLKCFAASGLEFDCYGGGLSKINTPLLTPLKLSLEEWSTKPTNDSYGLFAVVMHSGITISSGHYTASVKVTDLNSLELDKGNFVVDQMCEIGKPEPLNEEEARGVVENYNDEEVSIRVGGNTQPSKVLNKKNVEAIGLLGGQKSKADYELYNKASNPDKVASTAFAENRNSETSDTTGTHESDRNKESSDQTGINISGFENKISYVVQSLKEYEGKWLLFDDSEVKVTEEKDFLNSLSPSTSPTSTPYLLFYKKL

C=C(NCc1ccccc1)c1ccccc1O
inactive: Potency [1] | Potency [2] | Potency [3] | Potency [4] | Potency [5] | Potency [6] | activity, negative = inhibition ([7]; parasite line A) 12.8% | activity, negative = inhibition ([7]; parasite line B) 10.7% | Potency (3D7) | Potency (7G8) | Potency (AA1029) | Potency (AS120) | Potency (ATS189) | Potency (ATS95) | Potency (C2A) | Potency (CP185) | Potency (CP191) | Potency (CP192) | Potency (CP194) | Potency (CP201) | Potency (CP203) | Potency (CP211) | Potency (CP215) | Potency (CP217) | Potency (CP237) | Potency (CP238) | Potency (CP247) | Potency (CP250) | Potency (CP252) | Potency (CP256) | Potency (CP260) | Potency (CP262) | Potency (CP265) | Potency (CP266) | Potency (CP268) | Potency (CP269) | Potency (CP286) | Potency (CP291) | Potency (CP297) | Potency (CP305) | Potency (CP315) | Potency (CP325) | Potency (CP329) | Potency (CP335) | Potency (DFO2036) | Potency (DIV14) | Potency (DIV17) | Potency (DIV30) | Potency (Dd2) | Potency (ECU) | Potency (FAB9) | Potency (GB4) | Potency (HB3) | Potency (ICS) | Potency (JCK) | Potency (N140) | Potency (P93_24) | Potency (P94_40) | Potency (PAD) | Potency (PC15) | Potency (PC26) | Potency (PC49) | Potency (SC27B) | Potency (TAB109) | Potency (TAB113) | Potency (TAB165) | Potency (W2)
